Shown is part of a subset that was picked to be rich in hits.
RmlC RmlD mix: inhibitors of RmlC and RmlD coupled enzymes. RmlC/RmlD coupled enzyme inhibition, 384-well mixture HTS. inhibition, % at 5.5 µM. 110,000 tested, 0.39% active; in the data active = inhibition above about 30%, passing the limit was not always enough
RT RNaseH block: inhibitors of HIV-1 reverse transcriptase RNase H. P04585. RT-RNase H RNA/DNA duplex cleavage, fluorescence. inhibition, % at 10 µM. 65,000 tested, 1.9% active. AID 565; in the data active = inhibition above about 50%
RmlCD artifact: RmlC/RmlD fluorescence artifact, counter-screen; AID 1696; calls only; RmlC/RmlD assay fluorescence artifact counter-screen; shares compounds with RmlC RmlD mix; 360 tested, 96% active; call rule not given here;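 note: compound alone with no enzyme and no substrates present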
Starred values were filed as active, the others as inactive; i = inactive; / = no result given; + = active, no number.

SMILES	RmlC RmlD mix	RT RNaseH block	RmlCD artifact
Cc1cccc(C)c1NC(=O)Cn1c(=O)n(CCCC(=O)NCc2ccco2)c(=O)c2sccc21	2.2	-18.0	/
Cc1ccccc1Oc1ccc(Oc2ccccc2C)nn1	-2.1	-10.0	/
O=C(COC(=O)c1ccccn1)NCCCc1ccccc1	4.3	-4.7	/
Cc1cc(=O)oc2cc(NS(=O)(=O)c3ccccc3)ccc12	/	/	+
CCn1c2ccccc2c2nnc(SCCCn3c(=O)[nH]c4ccccc43)nc21	82.0*	-67.2	i
COc1ccccc1Oc1c(C)oc2cc(OC(=O)c3ccco3)ccc2c1=O	105.0*	6.2	+
COc1cc(NC(=O)Cn2nc(C(F)(F)F)c3c2CCCC3)cc(OC)c1OC	-10.5	/	/
CCn1c(/C=N/n2cnnc2)nc2ccccc21	73.2*	-3.6	+
Clc1ccc(-c2cn3cccnc3n2)cc1	39.7*	/	+
CC1CCCN(c2nc3c(c(=O)[nH]c(=O)n3C)n2CCCc2ccccc2)C1 (configuration not stated)	-8.0	-11.6	/
Cc1ccccc1Cn1c(=O)n(Cc2ccco2)c(=O)c2ccccc21	-5.4	9.6	/
COC(=O)Cc1c(C)c2ccc(OCC(C)=O)c(C)c2oc1=O	8.1	-1.2	/
CCOC(=O)CSC1=C(C#N)C(c2ccccc2Cl)C(C(=O)OC)C(=O)N1 (configuration not stated)	128.3	1.3	/
CCOC(=O)CNc1c(-c2ccc(Cl)cc2)nc2cnccn12	/	-19.6	/
COc1cccc(NC(=O)c2nc3ncccn3n2)c1	/	-3.0	/
COc1ccccc1-c1nnc(N(C)C(=O)C2CCCO2)s1 (configuration not stated)	37.5*	-0.6	+
CCN1CCN(C(=S)c2ccc(Br)cc2)CC1	2.8	/	/
C=CCn1c(SCC(=O)Nc2c(C)n(C)n(-c3ccccc3)c2=O)nc2sc(C)c(-c3ccccc3)c2c1=O	3.3	/	/
O=C(Nc1ccccc1)C1=C[C@@H](C2CC2)C[C@@H](OCCCCO)O1	5.5	/	/
COc1ccc(OC)c(NC(=O)CN2C(=O)c3ccccc3S2(=O)=O)c1	5.6	-12.6	/
CC(=O)Oc1ccc2ccc(=O)oc2c1	+	/	+
Cc1noc(C)c1CSc1nnc(-c2ccccc2)n1N	-7.6	/	/
COC(=O)c1nn(-c2ccc3c(c2)CCN3C(C)=O)cc1O	41.0*	/	+
Cc1nn(-c2ccc(F)cc2)c2sc(C(=O)OC3CCOC3=O)cc12 (configuration not stated)	47.4*	-29.1	+
CCN(CC)c1ccc(CC2C(=O)N(C)C(=O)N(C)C2=O)cc1	/	8.4	/
SMILES	RmlC RmlD mix	RT RNaseH block	RmlCD artifact
Cc1ccccc1N1C(=O)C(Cl)=C(N2CCCCCC2)C1=O	-0.7	8.6	/
CN(C(=O)c1ccncc1)c1nnc(-c2ccncc2)s1	102.8*	-30.1	+
CCCOC(=O)C1[C@H]2C(=O)N(CC3CCCO3)C[C@]23C=C[C@H]1O3 (some centres not stated)	3.9	-7.4	/
Cc1ccc(-c2nnn(CC(=O)NCc3ccccc3)n2)c(-n2cnnn2)c1	6.0	-3.7	/
CN(C(=O)c1ccno1)c1nnc(-c2ccccn2)s1	+	-11.4	+
COc1ccc(C2C(C#N)=C(N)N(c3sc4c(c3C#N)CCCC4)C3=C2C(=O)CC(C)(C)C3)cc1 (configuration not stated)	8.0	/	/
CCCCSc1nc2c(cc1C#N)CCC2	-10.4	-32.7	/
CCCCC(=O)NCCNC(=O)c1cc(OCC(F)(F)F)ccc1OCC(F)(F)F	7.1	/	/
COC(=O)Cc1c(C)c2ccc(OCC(=O)N(C)C)cc2oc1=O	30.6*	/	+
CC(C)OC(=O)CC(=O)CSc1nc2c(cc1C#N)CCCCCC2	+	/	+
O=C(CCCn1c(SCC(=O)NC2CCCCC2)nc2ccccc2c1=O)NCC1CCCO1 (configuration not stated)	11.4	-3.4	/
COc1ccccc1-c1nc(C#N)c(NCc2ccc(F)cc2)o1	-18.3	-25.5	/
C=C[C@H]1[C@H](OC2OC(CO)C(O)C(O)C2O)OC=C(C(=O)OC)[C@H]1C[C@H]1CC(=O)C[C@H](CC(=O)CCc2ccc(O)cc2)O1 (some centres not stated)	-13.0	/	/
CSc1nc(C)cc(C)c1C#N	12.2	/	/
COc1ccccc1/C=c1\sc2nc(-c3ccncc3)nn2c1=O	/	-13.0	/
O=C(Nc1ccc2c(c1)OCCO2)C1CCCN(S(=O)(=O)c2cnc[nH]2)C1 (configuration not stated)	-15.0	-3.2	/
CSc1cccc(NC(=O)CN(c2cc(C)ccc2C)S(C)(=O)=O)c1	-0.8	-1.6	/
COc1ccc(C2OC34CCCCC3C(C#N)(C#N)C2(C#N)C(=N)O4)cc1 (configuration not stated)	64.2*	/	+
O=C(c1ccccc1)c1ccccc1C(=O)N1CCOCC1	13.7	-2.1	/
CCCN(CCC)C(=S)NC(=O)c1ccc(-c2ccccc2)cc1	5.2	/	/
O=C1OCC2OC(O)C(O)C(O)C2OC(=O)c2cc(O)c(O)c(O)c2-c2c(O)c(O)c3oc(=O)c4c(c(O)c(O)c5oc(=O)c2c3c54)-c2c1cc(O)c(O)c2O (configuration not stated)	35.1*	/	+
O=C(NNS(=O)(=O)c1ccc(Cl)cc1)c1cnn(-c2ccccc2)c1-n1cccc1	-9.0	/	/
Cc1cc(C(F)(F)F)n(-c2nc(C(=O)Nc3ccccc3Oc3ccccc3)cs2)n1	-4.0	/	/
COCCN=C1Sc2nc3ccc(C)cc3cc2CN1Cc1ccco1	8.9	/	/
Cc1cc(-c2nc3ncccc3o2)ccc1N	68.8*	-5.0	+
SMILES	RmlC RmlD mix	RT RNaseH block	RmlCD artifact
Cc1cc(-c2cc(C(=O)NCc3ccccc3)on2)nc(NC2CCCC2)n1	-12.1	/	/
COc1cc(NC(=O)c2cccs2)c(C(=O)OCC(=O)NC(C)c2ccccc2)cc1OC (configuration not stated)	-6.2	/	/
COC(=O)CC(=O)CSc1nc(C)cc(C)c1C#N	120.8*	1.1	+
O=C(Nc1cccc(-c2cn3cccnc3n2)c1)c1ccc(Br)o1	54.6*	-3.4	+
CC(C)CCNC(=O)c1cc(-c2ccco2)nc2ccccc12	69.3	/	/
O=C(c1ccc(=O)oc1)N1CCOCC1	/	1.8	/
Cc1ccc(C(=O)c2c[nH]c(C(=O)NCc3cccnc3)c2)cc1	-13.3	/	/
CC(=O)c1cc2cc(O)ccc2o1	135.9*	-31.4	+
COC(=O)c1cc(=O)nc2sc(-c3cccs3)nn12	39.4*	2.4	+
O=C(NCc1ccco1)c1cc2ccc(O)cc2oc1=O	86.3*	6.8	+
Cc1ccc(CNC(=O)C2CC(c3ccccc3F)=NO2)cc1 (configuration not stated)	-9.2	/	/
COc1cc(OC)c(-c2nn3c(-c4ccco4)nnc3s2)cc1OC	10.2	-17.8	/
Cc1ccc(Cn2c(Sc3ncccn3)nc3c2c(=O)[nH]c(=O)n3C)cc1	26.3	4.3	/
CCOc1ccc(C(=O)OCC(=O)Nc2cc(C)on2)cc1OCC	-117.0	/	/
CCOC(=O)Nc1ccc2c(CN3C(=O)NC4(CCCC4)C3=O)cc(=O)oc2c1	73.7*	23.0	+
CCCc1ccc(OCc2ccc(C(=O)N3CCN(c4ccccn4)CC3)o2)c(OC)c1	18.5	-17.7	/
COCCCOc1ccnc(CS(=O)c2nc3ccccc3[nH]2)c1C (configuration not stated)	-6.2	/	/
C#CCOCCOCCOCCNc1nc(N2CCN(C(=O)C([C@@H](C)CC)n3cc(C(N)Cc4ccc(O)cc4)nn3)CC2)nc(N2CCN(C(=O)[C@H](CCC(=O)O)n3cc(C(N)[C@H](C)CC)nn3)CC2)n1 (some centres not stated)	-15.8	/	/
CCOC(=O)CC(=O)CSc1nc(C)cc(C)c1C#N	110.3*	/	+
